According to PubChem BioAssay (NCI):
This is part of a sample that, as a whole, favours compounds with a hit. Of some 83,000 tested, about 20% had one in any assay.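 Values shown are percent growth following 48 h exposure of cells in 96-well plates to a single concentration of compound; below 10 was considered active.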 Calls of active or inactive are those of the source.

Experiments:
Assay in all cases: NCI-60 one-dose screen, 48 h (100 = growth as untreated, 0 = no growth, -100 = all killed)
[1] = test system: NCI-H23 lung; settings: 10 µM unless noted
[2] = test system: NCI-H226 lung; settings: 10 µM unless noted
[3] = test system: NCI-H322M lung; settings: 10 µM unless noted
[4] = test system: HOP-62 NSCLC; settings: 10 µM unless noted
[5] = test system: NCI-H460 lung; settings: 10 µM unless noted
[6] = test system: HOP-92 NSCLC; settings: 10 µM unless noted
[7] = test system: NCI-H522 lung; settings: 10 µM unless noted
[8] = test system: A549/ATCC NSCLC; settings: 10 µM unless noted
[9] = test system: 786-0 renal; settings: 10 µM unless noted
[10] = test system: COLO 205 colon; settings: 10 µM unless noted
[11] = test system: DU-145 prostate; settings: 10 µM unless noted
[12] = test system: K-562 leukemia; settings: 10 µM unless noted
[13] = test system: MALME-3M melanoma; settings: 10 µM unless noted
[14] = test system: MDA-MB-231 breast; settings: 10 µM unless noted
[15] = test system: RXF 393 renal; settings: 10 µM unless noted
[16] = test system: SF-268 CNS; settings: 10 µM unless noted
[17] = test system: SF-295 CNS; settings: 10 µM unless noted
[18] = test system: SF-539 CNS; settings: 10 µM unless noted
[19] = test system: UACC-257 melanoma; settings: 10 µM
[20] = test system: M14 melanoma; settings: 10 µM unless noted

Measured: growth

Nc1nc(-c2cccc([N+](=O)[O-])c2)c(N=Nc2ccccc2[N+](=O)[O-])s1
inactive: [3] 76.7% | [5] 39.5% | [7] 26.4% | [8] 36.1% | [10] 93.7% | [11] 37.4% | [12] 50.8% | [13] 53.9% | [16] 19.6% | [17] 26.6% | [19] 103% | [20] 50.7%
active: [1] 3.8% | [2] 4.17% | [4] -36.1% | [6] -28.4% | [9] -66.4% | [14] -54.1% | [15] -67.7% | [18] -73.3%

Cc1ccccc1NC1CC(=O)N(c2ccc(Cl)cc2Cl)C1=O (stereo not given)
inactive: [1] 102% | [2] 108% | [3] 99% | [4] 103% | [5] 104% | [6] 78% | [7] 95.7% | [8] 99.8% | [9] 94.2% | [10] 120% | [11] 103% | [12] 107% | [13] 98.9% | [14] 104% | [15] 112% | [16] 99.4% | [17] 102% | [18] 93.1% | [19] 98.5% | [20] 102%

COc1ccc(-c2ccnc3c(C#N)c(Nc4ccccc4)nn23)cc1OC
active: [6] -0.0748%
inactive: [1] 93% | [2] 62.6% | [3] 91.2% | [4] 86.5% | [5] 92.8% | [7] 81.4% | [8] 85.4% | [9] 85.7% | [10] 97.1% | [11] 93.9% | [12] 93.6% | [13] 110% | [14] 64.2% | [15] 15.8% | [16] 86.4% | [17] 93.2% | [18] 78.8% | [19] 104% | [20] 117%

Oc1ccc(-c2nnc(SCc3ccc(O)c4ncccc34)o2)cc1
active: [2] 8.78% | [5] 2.22% | [6] -15.9% | [15] -3.04% | [17] 0.187% | [19] 1.45% | [20] 0.609%
inactive: [1] 13.4% | [3] 19.8% | [4] 13.9% | [7] 11.4% | [8] 15.2% | [9] 20.5% | [10] 46.2% | [11] 21.2% | [12] 14.2% | [13] 18.7% | [14] 24.5% | [16] 15.9% | [18] 13.8%

COc1ccc(-c2nc3cc(Cl)c(Cl)cc3n2CC(=O)N=Nc2c(O)[nH]c3ccc(Br)cc23)cc1
inactive: [3] 41% | [7] 14% | [12] 21.6% | [18] 14.9% | [19] 61.9%
active: [1] -21.5% | [2] -16.2% | [4] -50.2% | [5] -42.5% | [6] -34% | [8] -28.9% | [9] -17.3% | [10] -37.9% | [11] -48.4% | [13] -38.5% | [14] 0.262% | [15] -58.3% | [16] 9.74% | [17] -50% | [20] -48.8%

CCc1ccc(NC(=O)N[C@@H](Cc2cc(F)cc(F)c2)C(=O)N[C@@H]2C(=O)N3CCC[C@H]3C(=O)N3CCO[C@H](C)[C@H]3C(=O)N[C@@H](CO)C(=O)N3C[C@H](C)C[C@H]3C(=O)O[C@H]2C)c(F)c1
inactive: [1] 35.4% | [3] 50.8% | [4] 32.6% | [5] 16.3% | [7] 17.5% | [8] 26.9% | [9] 39.8% | [11] 26.4% | [12] 21.5% | [13] 40.8% | [14] 33.3% | [16] 32.4% | [17] 12.6% | [18] 39.9% | [19] 12.9% | [20] 24%
active: [2] 4.36% | [6] -1.76% | [10] -42.7% | [15] -5.23%

C#CCOc1ccc(/C=N/Nc2nc(-c3cc(Cl)ccc3Cl)cs2)cc1
inactive: [1] 75.3% | [2] 77.2% | [3] 105% | [4] 104% | [5] 96.8% | [6] 69.7% | [7] 84.3% | [8] 103% | [9] 107% | [10] 105% | [11] 102% | [12] 78.7% | [13] 99.3% | [14] 84.7% | [15] 111% | [16] 95.7% | [17] 89.7% | [18] 102% | [19] 103% | [20] 94.8%

O=C(Nc1cc(F)cc2cccnc12)c1cnc(N2CCOCC2)cn1
inactive: [1] 59.2% | [2] 80.7% | [3] 92% | [4] 87.3% | [5] 98.9% | [6] 83.7% | [7] 15.2% | [8] 95.3% | [9] 65.7% | [10] 18.1% | [11] 68.5% | [12] 22.7% | [13] 53.6% | [14] 54.7% | [15] 59.8% | [16] 94.3% | [17] 97.4% | [18] 87.6% | [19] 30.6% | [20] 70.6%

Cc1cc(Cl)cc(NS(=O)(=O)c2ccc(-c3cnc(C4CC4)o3)cc2)c1
active: [10] 2.78% | [12] 8.81% | [15] -0.916% | [17] 1.04% | [18] 6.15%
inactive: [1] 35.7% | [2] 60.5% | [3] 46.7% | [4] 41.7% | [5] 16.2% | [6] 66.5% | [7] 17.9% | [8] 31.8% | [9] 49.4% | [11] 24.7% | [13] 65.4% | [14] 35.4% | [16] 61.7% | [19] 68.2% | [20] 13.1%

CCOC(=O)C1=C(C)Nc2nc3ccccc3n2C1c1ccccc1 (stereo not given)
inactive: [1] 97% | [2] 104% | [3] 104% | [4] 100% | [5] 74.7% | [6] 95.7% | [7] 93.3% | [8] 92.7% | [9] 95.4% | [10] 104% | [11] 105% | [12] 76.1% | [13] 94.3% | [14] 95.8% | [15] 107% | [16] 102% | [17] 102% | [18] 96.9% | [19] 97.4% | [20] 102%

CCOC(=O)C1=C(C)Nc2nc3ccccc3n2C1c1cccc(Br)c1 (stereo not given)
inactive: [1] 86.7% | [2] 102% | [3] 97.6% | [4] 74.3% | [5] 89.2% | [6] 99.3% | [7] 37.1% | [8] 80.7% | [9] 93.5% | [10] 81.6% | [11] 93.3% | [12] 29.9% | [13] 51.9% | [14] 79% | [15] 99.7% | [16] 94.7% | [17] 60.7% | [18] 85.8% | [19] 87.1% | [20] 63.4%

CN1CCN(c2ccc(C(=O)/C=C/c3ccc(Cl)c(C(F)(F)F)c3)cc2)CC1
active: [12] 7.64%
inactive: [1] 81.5% | [2] 86% | [3] 78.8% | [4] 88.9% | [5] 88% | [6] 41.8% | [7] 76.4% | [8] 72.8% | [9] 79.9% | [10] 60.6% | [11] 77.9% | [13] 88.4% | [14] 83.3% | [15] 63.4% | [16] 87% | [17] 103% | [18] 49.4% | [19] 75.2% | [20] 87.2%

CN1CCN(c2nc(-c3csc(-c4ccncc4)n3)cc3ccccc23)CC1
inactive: [1] 71.8% | [2] 98.1% | [3] 82.1% | [4] 85% | [5] 78.2% | [6] 15.3% | [7] 55.7% | [8] 71.1% | [9] 65.7% | [10] 39.6% | [11] 65.3% | [12] 11% | [13] 30.7% | [14] 63% | [16] 72.8% | [17] 45.8% | [18] 52.6%
active: [15] -26.5% | [19] -1.71% | [20] -18.5%

CSc1ccc(/C(=N/N=C(N)N)c2ccccc2)cc1
inactive: [1] 29.2% | [2] 50.6% | [3] 50.9% | [4] 49.3% | [6] 34.4% | [7] 11.8% | [8] 27.4% | [9] 31% | [11] 15.2% | [12] 25.2% | [13] 50.6% | [14] 29.5% | [15] 15.4% | [16] 53.6% | [19] 80.7%
active: [5] 6.46% | [10] 0.455% | [17] 5.99% | [18] -8.23% | [20] 9.73%

CCN1C(=O)N(CC)C2SC(N/N=C/c3ccc(F)cc3)=NC21 (stereo not given)
active: [5] 4.72% | [6] -0.0922% | [7] -32.8% | [10] -49.1% | [18] -4.01%
inactive: [1] 29.6% | [2] 48.1% | [3] 55.2% | [4] 33% | [8] 26.4% | [9] 30.3% | [11] 16% | [12] 14.2% | [13] 54.7% | [14] 32.4% | [15] 47.3% | [16] 42.4% | [17] 12.1% | [19] 57.8% | [20] 14.6%
